Records with an inconclusive call do not appear. Activity calls are given as the source filed them. Unless noted, calls come from the whole dose curve; as a rule, active = well fitted curve in the direction sought with a large enough effect; inconclusive = small, poorly fitted or top-dose-only effect, or another doubt; inactive = no such curve, though single readings can be large; an effect the other way counts as inactive or inconclusive.
Key:
[1] = Cell Viability - BJ (AID 421; calls by dose curve;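 note: potency is the fitted concentration of half-maximal effect; cells exposed to compound for 40 hours at 37 °C before readout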); details: BJ fibroblast viability, qHTS
Outline: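 Cytotoxicity in human BJ foreskin fibroblasts is scored as loss of cellular ATP after a 40-hour exposure, measured by luciferase luminescence. Controls are DMSO and 100 uM tamoxifen.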

[2] = Cell Viability - Jurkat (AID 426;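 active = dose-dependent loss of cell ATP signal giving a full or clear fitted curve, ranked by lower potency value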; note: potency is the fitted concentration of half-maximal effect); details: qHTS
Outline: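 Luminescent ATP read-out (CellTiter-Glo, 20 min at room temperature) after 40 hr compound exposure at 37 °C of Jurkat E6-1 cells, 5000/well. Decreased ATP taken as cytotoxicity; AC50 from standard Hill equation.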

[3] = Cell Viability - Hek293 (AID 427;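 active = compounds whose dose-response curve shows a full or clear partial loss of cell viability, called from curve shape rather than a numeric limit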;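 note: potency is the fitted concentration of half-maximal effect; cells exposed to compound for 40 hours at 37 °C before reading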); details: qHTS
Outline: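 qHTS, human embryonic kidney (adenovirus-transformed) cells; 40 hr cpd, 37 °C; CellTiter-Glo ATP luminescence. Norm: DMSO = 0, 100 uM tamoxifen = 100% inhibition. Hill-fit AC50.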

[4] = Cell Viability - HepG2 (AID 433; calls by dose curve;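 note: potency is the fitted concentration of half-maximal effect; potency for ATP loss meaning cytotoxicity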); details: qHTS
Outline: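 HepG2 cells, 1500 per well, treated 40 hr at 37 °C in complete medium; viability from intracellular ATP by CellTiter-Glo luminescence. Normalized to DMSO and 100 uM tamoxifen; AC50 from Hill fit of qHTS concentration-response.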

[5] = Cell Viability - MRC5 (AID 434; calls by dose curve;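 note: potency is the fitted concentration of half-maximal effect; potency reflects cytotoxicity seen as loss of intracellular ATP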); details: MRC5 lung fibroblast viability, qHTS
Outline: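 AC50 values come from Hill-equation fits of intracellular ATP loss, measured by CellTiter-Glo luminescence. Normal lung fibroblasts (MRC5) had 40 hr compound treatment at 37 C, normalized between DMSO and 100 uM tamoxifen.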

[6] = Cell Viability - SK-N-SH (AID 435; calls by dose curve; note: potency is the fitted concentration of half-maximal effect); details: SK-N-SH neuroblastoma cell viability qHTS
Outline: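 SK-N-SH neuroblastoma cells (1500/well) treated 40 h at 37 °C in complete medium; viability read as cellular ATP by CellTiter-Glo luminescence. Normalized to DMSO and 100 uM tamoxifen; AC50 from Hill fits of qHTS concentration-response.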

[7] = target: Mitogen-activated protein kinase 10 (Mus musculus) (UniProt Q61831); experiment: JNK3 AlphaScreen Assay (AID 530; active = well fitted curve in either direction with a large enough effect, not every such curve was filed as active;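 note: kinase came from lysate of stimulated human HepG2 cells; signal reports phosphorylation of biotinylated GST-cJun 1-79 at Ser73 with 10 µM ATP; % is set by controls: 0 for no effect and ±100 for the full control effect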); details: JNK3 lysate, c-Jun phosphorylation; series mostly up to 57.1 µM
Outline: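 Kinase buffer: 20 mM Tris-HCl pH 7.6, 10 mM MgCl2, 1 mM DTT, 0.1 mM Na3VO4, 0.01% Tween-20; ATP 10 uM. Substrate biotin-GST-cJun(1-79), enzyme from activated HepG2 lysates. Detection by Ser73 phospho-antibody AlphaScreen.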

[8] = Cell Viability - N2a (AID 540); details: N2a mouse neuroblastoma cell viability; activity change, negative = cytotoxicity: at 92.2 µM (top of the series);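 note: plate controls were DMSO alone for no effect and tamoxifen control for full effect; nearly all actives have a fitted effect of over 45% in size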
Outline: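 N2a mouse neuroblastoma, 1500 cells/well, 5 hr settle; compound 40 hr, 37 °C; CellTiter-Glo 20 min RT; luminescence; Hill-fit AC50.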

[9] = Cell Viability - NIH 3T3 (AID 541); details: NIH 3T3 cell viability, qHTS; activity change, negative = cytotoxicity: at 92.2 µM (top of the series);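 note: plate controls were DMSO alone for no effect and tamoxifen positive control for full effect; nearly all actives have a fitted effect of over 25% in size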
Outline: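 qHTS format; 40 hr compound exposure, 37 °C; CellTiter-Glo luminescence (cellular ATP) read-out after 20 min at RT. Decrease in ATP = cytotoxicity; AC50 from standard Hill fit.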

[10] = Cell Viability - HUV-EC-C (AID 542); details: HUV-EC-C endothelial cell viability, qHTS; series mostly up to 92.2 µM; note: % is set by controls: 0 for no effect and ±100 for the full control effect; nearly all actives have a fitted effect of over 35% in size
Outline: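 Luminescent ATP read-out (CellTiter-Glo, 20 min room temperature) after 40 hr compound treatment of HUV-EC-C cells at 37 °C. Concentration-response data fitted with the standard Hill equation to give AC50; tamoxifen and doxorubicin served as positive controls.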

[11] = Cell Viability - H-4-II-E (AID 543); details: H-4-II-E rat hepatoma viability; series mostly up to 92.2 µM; note: % is set by controls: 0 for no effect and ±100 for the full control effect; nearly all actives have a fitted effect of over 35% in size
Outline: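 qHTS, rat hepatoma H-4-II-E, 1500 cells/well; 40 hr compound exposure, 37 °C; CellTiter-Glo ATP luminescence after 20 min RT; AC50 by standard Hill fit.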

[12] = Cell Viability - SH-SY5Y (AID 544); details: SH-SY5Y neuroblastoma cell viability; viability change, negative = cytotoxic: at 92.2 µM (top of the series); note: nearly all actives have a fitted effect of over 55% in size
Outline: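 SH-SY5Y, 1500 cells/well, 5 hr pre-incubation 37 °C; cpd 40 hr 37 °C; CellTiter-Glo 20 min RT; luminescence (ATP) read. qHTS concentration-response, Hill fit → AC50. Tamoxifen, doxorubicin as positive controls.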

[13] = Cell Viability - Renal Proximal Tubule (AID 545); details: renal proximal tubule cells viability, primary cells of rat origin; series mostly up to 91.7 µM; note: nearly all actives have a fitted effect of over 40% in size
Outline: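 Rat renal proximal tubule primary cells, 1000/well, exposed to compounds for 40 hr at 37 °C in complete medium; cellular ATP read by CellTiter-Glo luminescence. AC50 from concentration-response fitted with standard Hill equation.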

[14] = Cell Viability - Mesenchymal (AID 546); details: mesenchymal cells viability, qHTS; series mostly up to 91.7 µM;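 note: cells exposed to compound for 40 hours before reading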
Outline: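 CellTiter-Glo luminescence (intracellular ATP, 20 min room temperature) after 40 hr compound exposure at 37 °C of 1000 glomerulus-derived human kidney mesenchymal cells/well; AC50 values obtained by fitting qHTS concentration-response data to the Hill equation.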

[15] = Cellular Toxicity (caspase-3) HepG2 (AID 654); details: HepG2 caspase-3 activation, luminescence; series mostly up to 92.2 µM;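 note: cells exposed to compound for 16 hours before reading; 0% = DMSO alone and 100% = caspase signal from 100 µM tamoxifen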
Outline: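 Luminescent Caspase-Glo 3/7 readout after 16 hr compound exposure of human hepatocellular carcinoma HepG2 cells at 37 °C; qHTS concentration-response, normalized DMSO = 0%, 100 uM tamoxifen = 100%; AC50 by standard Hill equation.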

[16] = Cellular Toxicity (caspase-3) Jurkat (AID 655); details: Jurkat caspase-3 activation, luminescence; caspase-3 activation: at 92.2 µM (top of the series), DMSO = 0%, tamoxifen = 100%;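 note: cells exposed to compound for 16 h at 37 °C before reading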
Outline: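 Jurkat cells (5000/well) in complete medium exposed 16 h at 37 C; caspase-3/7 activity read by Caspase-Glo luminescence after 20 min at room temperature. Normalized to DMSO and 100 uM tamoxifen; AC50 from Hill fits.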

[17] = Cellular Toxicity (caspase-3) HUV-EC-C (AID 656); details: HUV-EC-C cells, caspase-3 activation (apoptosis), vehicle = 0, 100 µM tamoxifen = 100%; series mostly up to 92.2 µM
Outline: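 HUV-EC-C cells (1000/well) in complete medium, compound-treated 16 h at 37 °C; caspase-3/7 activity read by Caspase-Glo 3/7 luminescence. Normalized to DMSO (basal) and 100 uM tamoxifen (100%); AC50 from Hill-equation concentration-response fits.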

[18] = Cellular Toxicity (caspase-3) SHSY5Y (AID 657); details: SH-SY5Y caspase-3 activation, DMSO zero, 10 µM staurosporine = 100%; series mostly up to 91.7 µM
Outline: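 SH-SY5Y human neuroblastoma cells, 1500/well, exposed to compound for 16 hours at 37 °C in complete medium. Caspase-3/7 activity read by Caspase-Glo luminescence after 1 hr at room temperature, normalized to DMSO and 10 uM staurosporine; AC50 from Hill fit.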

[19] = Cellular Toxicity (caspase-3) BJ (AID 658); details: BJ fibroblasts, luminescence, normalized: DMSO 0%, staurosporine 100%; series mostly up to 91.7 µM
Outline: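 Caspase-Glo 3/7 luminescence, read 1 hr after reagent at room temperature, in normal BJ fibroblasts exposed 16 hours at 37 °C. AC50 values from Hill-equation concentration-response, scaled between DMSO basal and 10 uM staurosporine as 100%.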

[20] = Cellular Toxicity (caspase-3) MRC-5 (AID 659); details: MRC-5 cells, luminescence, normalized: DMSO 0%, 10 µM staurosporine 100%; series mostly up to 91.7 µM
Outline: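 Luminescent Caspase-Glo 3/7 read-out (1 h, room temperature) after a 16 h, 37 °C compound exposure of MRC-5 lung fibroblasts at 1500 cells/well. Concentration-response AC50 from Hill equation; 0% DMSO, 100% 10 uM staurosporine.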

ClCCl
inactive: Potency [1] > 92 µM | Potency [2] > 92 µM | Potency [3] > 92 µM | Potency [4] > 92 µM | Potency [5] > 92 µM | Potency [6] > 92 µM | outcome [7] | activity change, negative = cytotoxicity [8] -5.52% | Potency [9] | Potency [10] | Potency [11] | Potency [12] | Potency [13] | Potency [14] | Potency [15] | caspase-3 activation [16] 1.06% | outcome [17] | outcome [18] | outcome [19] | outcome [20]

C=CCOC(=O)COCCC(C)C
inactive: Potency [1] > 92 µM | Potency [2] > 92 µM | Potency [3] > 92 µM | Potency [4] > 92 µM | Potency [5] > 92 µM | Potency [6] > 92 µM | outcome [7] | activity change, negative = cytotoxicity [8] -4.01% | Potency [9] | Potency [10] | Potency [11] | Potency [12] | Potency [13] | Potency [14] | Potency [15] | caspase-3 activation [16] -0.573% | outcome [17] | outcome [18] | outcome [19] | outcome [20]

O=Cc1ccccc1Cl
inactive: Potency [1] > 92 µM | Potency [2] > 92 µM | Potency [3] > 92 µM | Potency [4] > 92 µM | Potency [5] > 92 µM | Potency [6] > 92 µM | outcome [7] | activity change, negative = cytotoxicity [8] -4.91% | Potency [9] | Potency [10] | Potency [11] | Potency [12] | Potency [13] | Potency [14] | Potency [15] | caspase-3 activation [16] 7.22% | outcome [17] | outcome [18] | outcome [19] | outcome [20]

COC(=O)CS
inactive: Potency [1] > 92 µM | Potency [2] > 92 µM | Potency [3] > 92 µM | Potency [4] > 92 µM | Potency [5] > 92 µM | Potency [6] > 92 µM | outcome [7] | activity change, negative = cytotoxicity [8] -8.95% | Potency [9] | Potency [10] | Potency [11] | Potency [12] | Potency [13] | Potency [14] | Potency [15] | caspase-3 activation [16] -2.15% | outcome [17] | outcome [18] | outcome [19] | outcome [20]

CCN(CC)c1cccc(O)c1
inactive: Potency [1] > 92 µM | Potency [2] > 92 µM | Potency [3] > 92 µM | Potency [4] > 92 µM | Potency [5] > 92 µM | Potency [6] > 92 µM | outcome [7] | activity change, negative = cytotoxicity [8] 0.0315% | Potency [9] | Potency [10] | Potency [11] | Potency [12] | Potency [13] | Potency [14] | Potency [15] | caspase-3 activation [16] 0.712% | outcome [17] | outcome [18] | outcome [19] | outcome [20]

CC=O
inactive: Potency [1] > 92 µM | Potency [2] > 92 µM | Potency [3] > 92 µM | Potency [4] > 92 µM | Potency [5] > 92 µM | Potency [6] > 92 µM | outcome [7] | activity change, negative = cytotoxicity [8] 1.14% | Potency [9] | Potency [10] | Potency [11] | Potency [12] | Potency [13] | Potency [14] | Potency [15] | caspase-3 activation [16] -1.03% | outcome [17] | outcome [18] | outcome [19] | outcome [20]

CC(C)N=C=NC(C)C
inactive: Potency [1] > 92 µM | Potency [2] > 92 µM | Potency [3] > 92 µM | Potency [4] > 92 µM | Potency [5] > 92 µM | Potency [6] > 92 µM | outcome [7] | activity change, negative = cytotoxicity [8] -6.55% | Potency [9] | Potency [10] | Potency [11] | Potency [12] | Potency [13] | Potency [14] | Potency [15] | caspase-3 activation [16] 2.33% | outcome [17] | outcome [18] | outcome [19] | outcome [20]

CC(C=O)Cc1ccc(C(C)(C)C)cc1 (stereo not given)
inactive: Potency [1] > 92 µM | Potency [2] > 92 µM | Potency [3] > 92 µM | Potency [4] > 92 µM | Potency [5] > 92 µM | Potency [6] > 92 µM | outcome [7] | activity change, negative = cytotoxicity [8] -7.79% | Potency [9] | Potency [10] | Potency [11] | Potency [12] | Potency [13] | Potency [14] | Potency [15] | caspase-3 activation [16] 2.85% | outcome [17] | outcome [18] | outcome [19] | outcome [20]

O=[N+]([O-])c1ccccc1CCO
inactive: Potency [1] > 92 µM | Potency [2] > 92 µM | Potency [3] > 92 µM | Potency [4] > 92 µM | Potency [5] > 92 µM | Potency [6] > 92 µM | outcome [7] | activity change, negative = cytotoxicity [8] -12.5% | Potency [9] | Potency [10] | Potency [11] | Potency [12] | Potency [13] | Potency [14] | Potency [15] | caspase-3 activation [16] 0.961% | outcome [17] | outcome [18] | outcome [19] | outcome [20]

Cc1cc(C)c(N)cc1C
inactive: Potency [1] > 92 µM | Potency [2] > 92 µM | Potency [3] > 92 µM | Potency [4] > 92 µM | Potency [5] > 92 µM | Potency [6] > 92 µM | outcome [7] | activity change, negative = cytotoxicity [8] -1.04% | Potency [9] | Potency [10] | Potency [11] | Potency [12] | Potency [13] | Potency [14] | Potency [15] | caspase-3 activation [16] -1.78% | outcome [17] | outcome [18] | outcome [19] | outcome [20]

Cc1ccc(C(C)(C)C)cc1
inactive: Potency [1] > 92 µM | Potency [2] > 92 µM | Potency [3] > 92 µM | Potency [4] > 92 µM | Potency [5] > 92 µM | Potency [6] > 92 µM | outcome [7] | activity change, negative = cytotoxicity [8] -7.24% | Potency [9] | Potency [10] | Potency [11] | Potency [12] | Potency [13] | Potency [14] | Potency [15] | caspase-3 activation [16] 1.39% | outcome [17] | outcome [18] | outcome [19] | outcome [20]
